A selection: hits, their analogues and other compounds. The true share with any hit is near 9%.
KinaseGlo FLuc = counter-screen: inhibitors of Kinase-Glo firefly luciferase | Kinase-Glo luciferase, ATP luminescence, 8 min | Q27757 | Potency, µM (titrated, usually from 38.3 µM), actives largely listed as inhibitors | 0.28% of 200,000 active | AID 1379; active = well fitted curve in the direction sought with a large enough effect; inconclusive = small, poorly fitted or top-dose-only effect, or another doubt; inactive = no such curve, though single readings can be large; an effect the other way counts as inactive or inconclusive; also: nearly all actives have a fitted effect of over 60% in size
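Luminescence was the read-out, taken after 8-minute incubation at ambient temperature. Luciferase turned over luciferin with 10 uM ATP in imidazole pH 7.2 buffer containing KCl, MgCl2, Tween 20 and BSA.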
Lamin A splicing = LMNA splicing modulation. HeLa LMNA splicing GFP/RFP minigene ratio, 48 h. Potency, µM (titrated, usually from 46.1 µM), hits mostly inhibitors. 0.01% of 200,000 active; active = well fitted inhibition curve with a large enough effect in the signal ratio, with a control signal flat, not every such curve was filed as active; inconclusive = small, poorly fitted or top-dose-only effect, or effect the other way, or a change in a side signal; the % refers to the signal ratio
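S3 HeLa cells stably expressing lamin A-EGFP splicing minigene plus DsRed2, 600 cells/well, 48 h compound exposure at 37C. Laser-scanning cytometry; analysed as GFP (500-530 nm)/RFP (575-640 nm) total intensity ratio; 0.5% DMSO vehicle.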
ALDH1A1 block = blocks purified human ALDH1A1 activity; 7.3% of 220,000 active; Potency, µM (titrated, usually from 75.3 µM), most hits filed as inhibitors; Purified ALDH1A1, NADH fluorescence, propionaldehyde substrate; AID 1030
IMPase Li cell = cell-permeable IMPase inhibitors with lithium potentiation; CHO-M1 cells, IP1 TR-FRET (IP-One), carbachol + lithium; AID 1457; Potency, µM (doses to about 59.4 µM), hits mostly inhibitors; 0.35% of 210,000 active; active = well fitted curve in the direction sought with a large enough effect; inconclusive = small, poorly fitted or top-dose-only effect, or another doubt; inactive = no such curve, though single readings can be large; an effect the other way counts as inactive or inconclusive;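 also: IP1 builds up when IMPase is blocked and the TR-FRET signal falls; nearly all actives have a fitted effect of over 50% in size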
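CHO-M1, 2000 cells/well, 16–30 h culture; cpd + low Li+, 30 min 37C; lysis with d2-IP1/Eu-anti-IP1 Ab, 10 min RT; TR-FRET 665/620 ratio and 620 channel; AC50 via Hill.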
HPGD block = HPGD (human) dehydrogenase inhibition | P15428 | purified HPGD, NADH fluorescence kinetic, PGE2 substrate | Potency, µM, most hits filed as inhibitors | 4.3% of 150,000 active | AID 894
Target sequence (P15428 whole entry, looked up): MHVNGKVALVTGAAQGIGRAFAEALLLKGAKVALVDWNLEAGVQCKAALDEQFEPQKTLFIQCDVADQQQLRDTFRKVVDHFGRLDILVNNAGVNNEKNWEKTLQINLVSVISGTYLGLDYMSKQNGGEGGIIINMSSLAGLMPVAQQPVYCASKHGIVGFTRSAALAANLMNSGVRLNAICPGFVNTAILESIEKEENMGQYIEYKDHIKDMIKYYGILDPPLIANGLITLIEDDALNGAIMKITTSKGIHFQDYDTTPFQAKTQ
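20 nM HPGD preincubated 15 min at room temperature with compound in 50 mM Tris-HCl pH 8, 0.01% Tween 20. Started with 1 mM NAD+ and 30 uM prostaglandin E2; NADH fluorescence (360/450 nm) read 5 times over 30-s intervals, last minus first.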
A number is an active result; - = inactive; ? = inconclusive; . = not tested or not shown; [ ] = remark or other dose. Unless noted, calls follow the shape of the dose curve; as a rule, active = well fitted inhibition curve with a large enough effect (not every such curve was filed as active); inconclusive = small, poorly fitted or top-dose-only effect, or another doubt; inactive = no such curve, though single readings can be large or run the other way.

SMILES	KinaseGlo FLuc	Lamin A splicing	ALDH1A1 block	IMPase Li cell	HPGD block
O=C(O)CCCC(=O)Nc1ccc(Cl)cc1	-	.	28µM	-	.
CCOC(=O)c1ccc(NC(=O)CN2CCN(CCN=CC3=C(O)CC(C)(C)CC3=O)CC2)cc1	-	-	?	-	-
Cc1[nH]c2ccccc2c1CCO	-	-	-	-	-
C/C(=N\N1C(=O)CSC1=S)c1ccc(Br)cc1	-	?	25µM	-	.
COc1ccc(C(=O)CSc2nnc(NC(=O)C3CC(=O)N(c4ccccc4C)C3)s2)cc1 (stereo not drawn)	-	-	11µM	-	-
CCN1C(=O)CSc2ccc(C(=O)NCc3ccco3)cc21	-	-	13µM	-	-
Cc1ccccc1NC(=O)c1c(C)[nH]c(=S)c(C#N)c1-c1ccco1	-	-	-	-	-
O=C(NCCN1CCOCC1)c1ccc(=O)n(Cc2ccc(Cl)cc2)c1	-	.	?	-	.
O=C1NC(=O)/C(=C\c2ccc(N3CCOCC3)o2)N1	-	.	?	-	.
CCCCNC(=O)CNC(=S)N(Cc1ccccc1)Cc1cccs1	-	.	?	-	.
COc1ccccc1/C=C1/SC(=O)N(CCC(=O)Nc2ccc(S(=O)(=O)Nc3nccs3)cc2)C1=O	-	-	25.1µM	-	-
CC(=O)N1CCc2c(sc(NC(=O)CSc3ccccc3)c2-c2nc3ccccc3s2)C1	.	-	.	.	.
O=C(CCC1N=C2c3ccccc3N=C(SCc3cccc(Cl)c3)N2C1=O)NCc1cccs1 (stereo not drawn)	.	-	.	.	.
O=S(=O)(c1ccc(NC(=S)N/N=C/c2c3ccccc3cc3ccccc23)cc1)N1CCOCC1	-	.	10µM	-	.
CN(C)C(=O)c1ccc(-c2nc(NCc3cccnc3)c3ccccc3n2)cc1	-	-	-	-	16µM
CCOCC(=O)Nc1ccc(C)c(Cl)c1	-	-	25µM	-	16µM
Cc1ccc(CN(Cc2cccnc2)C(=O)CN2C(=O)COc3ccccc32)o1	-	-	28µM	-	-
O=C(C1CCCN(Cc2cccnc2)C1)N1CCCCC1 (stereo not drawn)	.	-	5µM	.	.
CN1C(=O)c2cccc3c(S(=O)(=O)NCc4ccco4)ccc1c23	-	?	14µM	-	-
O=C(c1ccccc1)[C@@H]1[C@@H](C(=O)c2ccc(F)cc2)[C@@]2(C(=O)Nc3ccccc32)[C@H]2c3ccccc3C=CN12	.	?	11µM	.	.
CCOC(=O)C1=C(N)n2c(s/c(=C/c3ccco3)c2=O)=C(C(=O)OC)C1c1ccco1 (stereo not drawn)	-	-	?	-	-
S=C(Nc1ccc(Cl)cc1Cl)NC1CCN(Cc2ccccc2)CC1	-	?	8.9µM	-	-
O=C1/C(=C/c2ccc(O)cc2)CCc2ccc([N+](=O)[O-])cc21	-	-	-	-	-
NS(=O)(=O)c1ccc(NC(=O)COC(=O)c2cc([N+](=O)[O-])ccc2Cl)cc1	.	.	-	.	.
CCOc1ccc(C2C(C#N)=C(N)SC(N)=C2C#N)c(OCC)c1	-	-	18µM	?	-
SMILES	KinaseGlo FLuc	Lamin A splicing	ALDH1A1 block	IMPase Li cell	HPGD block
CCOC(=O)N(CC)OC(=O)Nc1ccc(Cl)cc1	-	-	4.5µM	-	-
COc1ccc2c(Cl)c(C(=O)N/N=C/c3ccc4c(c3)OCO4)sc2c1	-	-	?	-	?
CCNc1ncc2nc(-c3cc(F)cc(F)c3)c(=O)n(Cc3cccs3)c2n1	-	.	?	-	?
O=C(CSc1ccc(-c2ccco2)nn1)c1ccccc1	-	-	8.9µM	-	-
O=C(Cc1n[nH]c(=O)c2ccccc12)Nc1ccc(-c2nnc3n2CCCCC3)cc1	-	-	16µM	-	10µM
CC(=NCCN1CCNCC1)C1=C(O)CC(C)(C)CC1=O	.	?	25.1µM	.	.
CCOCC(=O)Nc1ccc(C(=O)Nc2ccccc2Cl)cc1	-	-	-	-	.
CC(=O)Nc1ccc(OCC(O)CNC2CCCC2)cc1 (stereo not drawn)	-	?	18µM	-	-
COC(=O)NCc1ccc2c(c1)OCO2	-	-	-	-	-
Cc1nn(-c2ccc(N3CCOCC3)nn2)c(C)c1CCC(=O)NCc1ccc(OC(C)C)cc1	.	-	.	.	.
CC(C)CCn1c(Sc2nc3ccccc3o2)nc2c1c(=O)[nH]c(=O)n2C	-	?	11.2µM	-	-
COc1ccc(CCNc2nc(SCc3ccc(F)cc3)nc3ccccc23)cc1OC	.	-	.	.	.
CCN(CC)c1ccc(/C=C(\C#N)C(=O)NCc2ccco2)cc1	-	-	31.6µM	-	-
CC(C1CCCC(=O)C1)[N+](=O)[O-] (stereo not drawn)	-	.	-	-	-
CN(C)S(=O)(=O)c1cccc(NC(=S)NCCc2ccccn2)c1	-	-	-	-	.
CCCN(CC1CC1)C(=O)CSc1nnc(-c2ccco2)n1N	.	.	32µM	-	.
Cc1occc1-c1nnc(SCC(=O)c2ccc(F)cc2)o1	-	-	31.6µM	-	?
CN=C(NC)SC1CC(=O)N(c2ccccc2)C1=O (stereo not drawn)	-	-	-	-	-
Cc1cc(=O)[nH]c(SCC(=O)N2CCN(S(=O)(=O)c3ccccc3)C2)n1	-	.	-	-	.
Cc1ccc(NC(=O)c2ccoc2C)cc1C	10µM	-	-	-	-
Cc1onc(-c2ccccc2)c1C(=O)Nc1nnc(COc2ccc(Cl)cc2)s1	-	?	1.1µM	-	2.5µM
Cc1ccccc1-n1c(=O)cc(NCc2ccc3c(c2)OCO3)[nH]c1=O	-	?	14.1µM	-	-
CCOC(=O)c1c(-c2ccccc2)csc1NC(=O)CCN1CCOCC1	-	?	28.2µM	-	-
COc1ccccc1CNc1nc(-c2ccccc2OC)nc2ccccc12	.	?	-	-	.
O=C(CCn1c(=S)[nH]c2ccccc2c1=O)N1CCOCC1	-	-	-	-	-
SMILES	KinaseGlo FLuc	Lamin A splicing	ALDH1A1 block	IMPase Li cell	HPGD block
COc1ccc2c(c1)-c1nc(NC(=O)c3ccco3)sc1CC2	-	?	?	-	-
Cc1c(-c2ccccc2)sc(N)c1C(=O)N1CCOCC1	-	-	12.6µM	-	8.91µM
CN(C)C(=O)c1ccc(-c2ccc3ncnc(N4CCC(C(=O)O)CC4)c3c2)cc1	.	-	?	-	.
CCn1c(SCC(=O)N/N=C(\C)c2ccco2)nnc1-c1ccccc1	-	?	11.2µM	-	.
Cc1cc(=O)c2c(O)c3c(O)cc(=O)c4c3c3c(cc(O)c1c23)C(C)(C)C=4O	-	.	-	-	-
Fc1ccc(CN2CCCN(Cc3nc(-c4ccc5c(c4)OCO5)no3)CC2)cc1	-	-	-	-	.
O=C(c1c(F)cccc1F)N1CCC(n2nnc3cc(C(F)(F)F)ccc32)CC1	-	?	?	-	.
NC(=O)c1ccc(-n2nnnc2SCc2ccc(F)cc2)cc1	-	-	-	-	-
C=CCN1C(=O)C(CC(=O)O)SC1=Nc1ccc(N=Nc2ccccc2)cc1 (stereo not drawn)	.	.	-	-	.
O=C(CN1CCN(C(=O)c2ccco2)CC1)Nc1ccc2c(c1)OCCO2	-	-	13µM	-	-
COc1ccc(Cn2nnnc2C(c2ccc(F)cc2)N2CCN(C3CCCC3)CC2)cc1 (stereo not drawn)	-	-	?	-	-
O=S(=O)(c1ccccc1)c1nc(-c2ccco2)oc1NCCCn1ccnc1	-	-	25.1µM	-	-
